About 6,500 targets were measured; listed, in parts, are those with a hit and a random draw of the rest. About 2% of all pairs of compound and target were hits.
Compound: COC(=O)C#Cc1ccccc1 [methyl 3-phenylpropiolate]
Assay: log2 ratio of iodoacetamide-alkyne labeling of the cysteine site, DMSO over compound (competition); higher = stronger covalent engagement of the cysteine by the compound, active = 1 or more
Conditions: 500 µM; treatment time 1 h; system: HEK293T cell lysate
Outline: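 Electrophile (500 µM) or vehicle was added to HEK293T lysate (2 mg/mL) for 1 h at ambient temperature before iodoacetamide alkyne labelling (1 h) and click coupling to sCIP-TMT reagents. After pooling, overnight trypsin digestion at 37 °C, streptavidin enrichment and acid elution, peptides were measured by Orbitrap Eclipse LC-MS/MS with FAIMS and quantified in FragPipe. Each cysteine's log2 competition ratio compares mean control-channel with mean compound-channel reporter intensity, control over compound. Data came from duplicate channels across three replicates, excluding cysteines quantified in only one replicate.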

UniProt Q86V48, sequence (Q86V48 whole entry, looked up): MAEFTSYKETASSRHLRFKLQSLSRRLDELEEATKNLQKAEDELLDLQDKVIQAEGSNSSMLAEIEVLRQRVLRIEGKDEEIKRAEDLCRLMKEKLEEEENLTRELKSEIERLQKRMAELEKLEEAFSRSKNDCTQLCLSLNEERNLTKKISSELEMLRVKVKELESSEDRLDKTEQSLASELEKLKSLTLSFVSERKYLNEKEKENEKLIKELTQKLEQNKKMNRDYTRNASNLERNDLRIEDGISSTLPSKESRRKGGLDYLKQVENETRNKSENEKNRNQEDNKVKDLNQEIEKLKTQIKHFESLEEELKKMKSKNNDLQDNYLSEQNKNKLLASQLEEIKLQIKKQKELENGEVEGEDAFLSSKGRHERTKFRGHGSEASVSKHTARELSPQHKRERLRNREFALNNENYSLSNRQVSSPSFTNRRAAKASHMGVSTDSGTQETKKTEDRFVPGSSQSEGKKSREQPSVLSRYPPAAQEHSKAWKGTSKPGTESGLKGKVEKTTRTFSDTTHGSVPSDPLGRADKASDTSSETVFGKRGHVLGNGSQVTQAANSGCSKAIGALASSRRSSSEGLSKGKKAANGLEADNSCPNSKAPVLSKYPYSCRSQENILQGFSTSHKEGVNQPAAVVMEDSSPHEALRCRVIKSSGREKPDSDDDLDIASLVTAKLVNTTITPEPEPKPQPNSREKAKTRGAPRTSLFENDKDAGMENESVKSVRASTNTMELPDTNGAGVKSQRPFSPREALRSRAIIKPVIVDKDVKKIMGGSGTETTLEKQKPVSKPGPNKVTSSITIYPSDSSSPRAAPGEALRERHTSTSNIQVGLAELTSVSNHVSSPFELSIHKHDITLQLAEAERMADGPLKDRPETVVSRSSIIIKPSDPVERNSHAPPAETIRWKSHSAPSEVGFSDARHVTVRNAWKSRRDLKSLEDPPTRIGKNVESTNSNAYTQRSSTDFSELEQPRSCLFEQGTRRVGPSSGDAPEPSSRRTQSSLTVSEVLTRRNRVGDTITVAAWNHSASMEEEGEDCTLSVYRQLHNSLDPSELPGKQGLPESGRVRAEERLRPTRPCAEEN
UniProt Q8IY17, sequence (Q8IY17 whole entry, looked up): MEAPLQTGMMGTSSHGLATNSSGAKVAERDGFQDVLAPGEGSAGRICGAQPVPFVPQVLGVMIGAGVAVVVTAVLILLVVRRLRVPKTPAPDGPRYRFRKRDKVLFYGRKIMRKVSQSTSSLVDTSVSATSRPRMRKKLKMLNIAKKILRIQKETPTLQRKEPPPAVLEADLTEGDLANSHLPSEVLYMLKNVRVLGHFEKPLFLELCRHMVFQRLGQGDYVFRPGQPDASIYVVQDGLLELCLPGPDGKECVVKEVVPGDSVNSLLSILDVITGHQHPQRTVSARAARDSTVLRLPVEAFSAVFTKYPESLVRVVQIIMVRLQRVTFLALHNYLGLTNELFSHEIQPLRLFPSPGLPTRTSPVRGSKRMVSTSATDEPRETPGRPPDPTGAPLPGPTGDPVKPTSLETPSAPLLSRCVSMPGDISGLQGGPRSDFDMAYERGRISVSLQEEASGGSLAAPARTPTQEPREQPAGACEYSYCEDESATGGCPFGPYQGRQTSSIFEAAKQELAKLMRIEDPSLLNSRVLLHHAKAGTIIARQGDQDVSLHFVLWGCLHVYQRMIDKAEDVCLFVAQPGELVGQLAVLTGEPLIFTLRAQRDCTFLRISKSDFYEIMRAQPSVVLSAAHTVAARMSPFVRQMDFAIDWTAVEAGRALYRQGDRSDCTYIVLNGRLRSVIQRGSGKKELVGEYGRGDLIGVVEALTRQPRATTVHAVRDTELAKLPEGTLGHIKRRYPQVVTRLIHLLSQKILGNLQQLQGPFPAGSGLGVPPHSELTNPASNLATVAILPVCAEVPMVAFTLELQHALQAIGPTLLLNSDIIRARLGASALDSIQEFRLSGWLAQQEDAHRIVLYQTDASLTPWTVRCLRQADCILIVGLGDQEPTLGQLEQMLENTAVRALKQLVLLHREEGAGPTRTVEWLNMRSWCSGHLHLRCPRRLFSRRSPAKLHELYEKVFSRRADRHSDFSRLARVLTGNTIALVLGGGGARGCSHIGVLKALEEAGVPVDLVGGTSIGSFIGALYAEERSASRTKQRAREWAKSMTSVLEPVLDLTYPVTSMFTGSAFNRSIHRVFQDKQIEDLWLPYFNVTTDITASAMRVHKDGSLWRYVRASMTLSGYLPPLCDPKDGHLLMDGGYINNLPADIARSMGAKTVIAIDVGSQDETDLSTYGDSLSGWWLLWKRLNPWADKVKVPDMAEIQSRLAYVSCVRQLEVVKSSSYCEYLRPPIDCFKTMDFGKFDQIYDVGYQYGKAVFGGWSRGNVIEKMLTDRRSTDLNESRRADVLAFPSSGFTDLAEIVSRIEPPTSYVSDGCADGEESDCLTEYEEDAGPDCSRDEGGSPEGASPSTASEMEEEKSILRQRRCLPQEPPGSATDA
UniProt Q6ZRI6, sequence (Q6ZRI6 whole entry): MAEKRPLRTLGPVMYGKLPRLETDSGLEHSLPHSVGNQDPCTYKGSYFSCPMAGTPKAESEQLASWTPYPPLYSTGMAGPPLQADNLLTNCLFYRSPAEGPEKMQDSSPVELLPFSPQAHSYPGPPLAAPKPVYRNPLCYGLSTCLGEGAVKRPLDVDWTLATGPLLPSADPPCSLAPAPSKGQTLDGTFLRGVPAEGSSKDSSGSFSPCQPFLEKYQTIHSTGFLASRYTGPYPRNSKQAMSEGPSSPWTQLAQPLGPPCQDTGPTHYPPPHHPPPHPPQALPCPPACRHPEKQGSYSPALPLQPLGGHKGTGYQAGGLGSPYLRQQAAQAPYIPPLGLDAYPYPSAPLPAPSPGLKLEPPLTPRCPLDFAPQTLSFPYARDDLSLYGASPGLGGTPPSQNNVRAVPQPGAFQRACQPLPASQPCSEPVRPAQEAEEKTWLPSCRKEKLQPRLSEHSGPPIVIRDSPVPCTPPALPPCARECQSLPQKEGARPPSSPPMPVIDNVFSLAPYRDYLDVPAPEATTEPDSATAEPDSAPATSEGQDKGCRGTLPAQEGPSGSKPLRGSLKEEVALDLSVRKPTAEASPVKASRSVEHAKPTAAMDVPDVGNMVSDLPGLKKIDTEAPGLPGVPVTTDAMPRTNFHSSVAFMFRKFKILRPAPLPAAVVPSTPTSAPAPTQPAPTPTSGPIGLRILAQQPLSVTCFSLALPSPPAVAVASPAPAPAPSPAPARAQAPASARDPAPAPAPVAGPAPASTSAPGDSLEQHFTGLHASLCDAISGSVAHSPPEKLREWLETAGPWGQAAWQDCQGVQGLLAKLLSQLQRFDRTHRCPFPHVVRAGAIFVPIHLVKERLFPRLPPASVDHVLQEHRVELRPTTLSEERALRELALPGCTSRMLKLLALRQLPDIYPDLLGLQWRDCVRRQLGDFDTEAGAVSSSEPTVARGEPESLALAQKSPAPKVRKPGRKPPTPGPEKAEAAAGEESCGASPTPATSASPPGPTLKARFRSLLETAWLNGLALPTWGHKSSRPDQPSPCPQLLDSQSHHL
UniProt Q92917, sequence (Q92917 whole entry, looked up): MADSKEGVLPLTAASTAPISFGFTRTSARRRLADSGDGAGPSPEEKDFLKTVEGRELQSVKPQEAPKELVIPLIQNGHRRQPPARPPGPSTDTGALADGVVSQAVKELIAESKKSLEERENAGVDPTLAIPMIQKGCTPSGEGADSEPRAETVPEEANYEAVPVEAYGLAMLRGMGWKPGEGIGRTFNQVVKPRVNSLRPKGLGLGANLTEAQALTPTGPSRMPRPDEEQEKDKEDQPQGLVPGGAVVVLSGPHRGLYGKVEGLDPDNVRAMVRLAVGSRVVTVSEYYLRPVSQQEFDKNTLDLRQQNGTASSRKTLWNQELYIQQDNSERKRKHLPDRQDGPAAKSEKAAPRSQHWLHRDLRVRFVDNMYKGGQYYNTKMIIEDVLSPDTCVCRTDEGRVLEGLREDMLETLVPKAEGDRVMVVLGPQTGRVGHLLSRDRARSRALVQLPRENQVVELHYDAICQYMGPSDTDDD
UniProt Q92769, sequence (Q92769 whole entry): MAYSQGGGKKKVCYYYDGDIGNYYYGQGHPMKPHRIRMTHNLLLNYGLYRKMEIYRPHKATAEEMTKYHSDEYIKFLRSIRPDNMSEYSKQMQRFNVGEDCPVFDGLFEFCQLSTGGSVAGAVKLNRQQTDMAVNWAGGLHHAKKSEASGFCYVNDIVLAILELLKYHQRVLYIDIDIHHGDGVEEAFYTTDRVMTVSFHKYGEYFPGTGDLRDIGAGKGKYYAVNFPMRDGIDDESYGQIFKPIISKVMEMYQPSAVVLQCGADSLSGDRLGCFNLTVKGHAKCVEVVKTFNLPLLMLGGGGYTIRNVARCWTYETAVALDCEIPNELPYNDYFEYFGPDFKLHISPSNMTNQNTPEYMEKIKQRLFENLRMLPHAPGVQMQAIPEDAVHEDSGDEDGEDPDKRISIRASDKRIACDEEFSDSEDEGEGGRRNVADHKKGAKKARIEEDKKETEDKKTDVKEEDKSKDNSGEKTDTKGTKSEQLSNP
UniProt Q8N5K1, sequence (Q8N5K1 whole entry): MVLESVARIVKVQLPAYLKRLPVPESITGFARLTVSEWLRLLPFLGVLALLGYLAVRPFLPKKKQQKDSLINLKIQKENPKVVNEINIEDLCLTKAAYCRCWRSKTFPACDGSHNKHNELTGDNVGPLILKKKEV

Target | log2 ratio of iodoacetamide-alkyne labeling
MYBBP1A C942 (UniProt Q9BQG0) | 0.523 (inactive)
UniProt Q9BSH4_C256 | -0.207 (inactive)
GPKOW C394 (UniProt Q92917) | -0.0148 (inactive)
PNPLA6 C409 (UniProt Q8IY17) | 0.4 (inactive)
HDAC2 C417 (UniProt Q92769) | 0.126 (inactive)
CISD2 C92 (UniProt Q8N5K1) | 0.0262 (inactive)
OSBPL9 C720 (UniProt Q96SU4) | -0.0484 (inactive)
UniProt Q5VSL9_C418 | 1.22 (active)
C15orf39 C367 (UniProt Q6ZRI6) | 1.32 (active)
LUZP1 C969 (UniProt Q86V48) | 1.01 (active)
HSPH1 C650 (UniProt Q92598) | 0.025 (inactive)
GIGYF2 C289 (UniProt Q6Y7W6) | -0.00206 (inactive)
